Measurements as given in the supplement of paper PMC6555819.

Experiments:
Assay in all cases: PBM binding z-score (relative to random genomic background probes); higher = stronger binding; sequences stand for … in GC…GCGATTGACAGCGTAGAATGAAGG
[1] = tested on: FXR:RXRa (NR concentration 270 nM, RXRa partner concentration 90 nM)
In short: (§1)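 Binding z-scores take random background probes as their reference. They come from custom Agilent 4×180K protein-binding microarrays incubated 1 h with ligand-free nuclear receptor dimers, with antibodies against each partner (one per run) detecting binding. Scanned fluorescence was regression-normalized.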

[2] = tested on: LXRa:RXRa (NR concentration 270 nM, RXRa partner concentration 90 nM)
In short: as §1

[3] = tested on: LXRa homodimer (NR concentration 270 nM)
In short: as §1

[4] = tested on: LXRb:RXRa (NR concentration 270 nM, RXRa partner concentration 90 nM)
In short: as §1

[5] = tested on: LXRb homodimer (NR concentration 270 nM)
In short: as §1

[6] = tested on: PPARa:RXRa (NR concentration 270 nM, RXRa partner concentration 90 nM)
In short: as §1

[7] = tested on: PPARg:RXRa (NR concentration 180 nM, RXRa partner concentration 90 nM)
In short: as §1

[8] = tested on: PPARg:RXRa 270nM:90nM, anti-RXR (NR concentration 270 nM, RXRa partner concentration 90 nM)
In short: as §1

[9] = tested on: PPARg:RXRa 30nM:10nM, anti-RXR (NR concentration 30 nM, RXRa partner concentration 10 nM)
In short: as §1

[10] = tested on: PPARg:RXRa 90nM:30nM, anti-RXR (NR concentration 90 nM, RXRa partner concentration 30 nM)
In short: as §1

[11] = tested on: PPARg:RXRa DBDmut IVT, anti-RXR (DBD mutation: RXRa K156A/R161A, NR concentration 270 nM, RXRa partner concentration 90 nM)
In short: as §1

[12] = tested on: PPARg:RXRa IVT, anti-PPARg (NR concentration 270 nM, RXRa partner concentration 90 nM)
In short: as §1

[13] = tested on: PPARg DBDmut:RXRa IVT, anti-PPARg (DBD mutation: PPARg1 K132A/R137A, NR concentration 270 nM, RXRa partner concentration 90 nM)
In short: as §1

[14] = tested on: PPARg DBDmut IVT, anti-PPARg (DBD mutation: PPARg1 K132A/R137A, NR concentration 270 nM)
In short: as §1

[15] = tested on: PPARg homodimer (NR concentration 180 nM)
In short: as §1

[16] = tested on: PXR:RXRa (NR concentration 270 nM, RXRa partner concentration 90 nM)
In short: as §1

[17] = tested on: PXR homodimer (NR concentration 270 nM)
In short: as §1

[18] = tested on: RARa:RXR (NR concentration 270 nM, RXRa partner concentration 90 nM)
In short: as §1

[19] = tested on: RARa homodimer (NR concentration 270 nM)
In short: as §1

[20] = tested on: RARb:RXRa (NR concentration 270 nM, RXRa partner concentration 90 nM)
In short: as §1

| Sequence | PBM binding z-score [1] | PBM binding z-score [2] | PBM binding z-score [3] | PBM binding z-score [4] | PBM binding z-score [5] | PBM binding z-score [6] | PBM binding z-score [7] | PBM binding z-score [8] | PBM binding z-score [9] | PBM binding z-score [10] | PBM binding z-score [11] | PBM binding z-score [12] | PBM binding z-score [13] | PBM binding z-score [14] | PBM binding z-score [15] | PBM binding z-score [16] | PBM binding z-score [17] | PBM binding z-score [18] | PBM binding z-score [19] | PBM binding z-score [20] |
| --- | --- | --- | --- | --- | --- | --- | --- | --- | --- | --- | --- | --- | --- | --- | --- | --- | --- | --- | --- | --- |
| TAGCCTAGGTGATGGGCCAGTATACCACGCGAAC | -0.85 | -0.73 | -0.59 | -0.909 | -0.955 | -0.386 | 0.501 | 0.427 | -0.547 | -0.0568 | -0.692 | 0.25 | -0.775 | -0.847 | -0.49 | -0.714 | -0.807 | -0.895 | -1.38 | -0.281 |
| ACTATCAGTTGAGACGAGGGCAACCGATAGGTTG | 0.189 | 0.0109 | -0.515 | -0.348 | -0.0586 | 0.26 | 0.645 | 0.00158 | 0.149 | -0.0981 | -0.519 | 0.218 | -0.42 | -0.235 | 0.148 | 1.44 | -0.0291 | 0.7 | -0.128 | 0.903 |
| AATTACGGGTCAACGAGGTTATAGCACGCGTATA | 7.35 | 6.12 | 3.47 | 4.88 | 1.02 | 6 | 6.93 | 6.19 | 2.81 | 5.1 | 3.6 | 5.01 | 2.85 | 2.31 | 3.16 | 5.27 | 3.27 | 5.49 | 1.87 | 4.27 |
| CGAACTAGGTCAAGGACAGAGAATCTCCGCACGC | 3.32 | 1.95 | -0.0711 | 1.25 | -0.37 | 4.47 | 7.55 | 6.28 | 3.62 | 5.63 | 8.21 | 8.28 | 3.36 | 1.6 | 1.59 | 0.886 | -0.0315 | 1.87 | 0.29 | 3.87 |
| TTTTGTAGATCAATAGAGGTTAAGAAAGTGCGCT | 0.883 | 3.94 | 1.12 | 1.9 | 0.26 | 2.02 | 0.38 | 1.37 | 1.13 | 1.41 | 1.22 | 1.99 | 1.51 | 1.54 | 1.32 | 3.37 | 0.915 | 2.2 | 1.45 | 1.15 |
| GCTAATTGGTCAGTAAAAGGTCACACACCGGTCG | 3.55 | 4.31 | 5.15 | 4.41 | 1.19 | 4.8 | 3.38 | 4.52 | 2.45 | 3.96 | 1.17 | 3.09 | 0.371 | 1.23 | 3.29 | 4.83 | 1.25 | 5.26 | 2.18 | 4.66 |
| CCTCGGAGGACAGAAGGTCCGAGCTGTCCGCTTT | -0.475 | -0.736 | -0.887 | -1.15 | -0.992 | -1.11 | -0.956 | -1.22 | -1.48 | -1.44 | -0.468 | -1.02 | -0.692 | -1.96 | -0.27 | -0.746 | -0.803 | -0.601 | -1.06 | 0.0749 |
| GCTCGGAAGACAAGGTCAGAGCTTTGTCCGTAGA | 1.01 | 1.26 | -0.528 | 0.906 | -1.34 | 1.97 | 0.0442 | 0.519 | -0.417 | 0.239 | 0.0129 | 0.063 | -0.999 | -2.1 | 0.392 | 1.41 | -0.453 | 1.9 | -0.69 | 2.58 |
| TTACCAAGGTGAAAGGTCGTTGTTGCACGCCTTG | 3.74 | 3.17 | 0.187 | 3.12 | -0.415 | 5.29 | 8.39 | 7.47 | 6.57 | 8.04 | 2.71 | 4.85 | -0.135 | 0.857 | 1.39 | 3.78 | 0.253 | 5.2 | -0.175 | 3.09 |
| GGAACGAGGGCAAAGTTTATAGCATCTGTCGACG | 1.77 | 1.29 | 0.174 | 1.19 | -0.358 | 4.45 | 7.54 | 7.55 | 7 | 7.92 | 4.26 | 4.43 | 0.246 | 0.345 | 0.817 | 1.91 | 0.961 | 1.74 | 0.0168 | 2.6 |
| AGAATGAGGTTATACGTAGATAAGGGAAGAAAGT | 2.05 | 1.86 | -0.00161 | 1.56 | 0.00672 | 3.3 | 2.47 | 2.07 | 1.02 | 1.67 | 2.89 | 2.2 | 1.07 | 1.1 | 0.963 | 1.17 | 0.795 | 1.65 | 0.439 | 1.37 |
| GCGACTGCGGCATCAGCAGGTTACCATAACTTAA | -0.558 | -0.742 | 0.0285 | -0.388 | -1.12 | -0.34 | -0.014 | -0.695 | -0.628 | -0.649 | -0.255 | -0.657 | -1.23 | -0.596 | -0.378 | -0.379 | -0.376 | -0.0824 | -0.219 | -0.277 |
| GTACCAAGGTGAATAGGTGGTTGATGAGTAGGCG | 0.118 | 0.242 | -0.513 | -0.25 | -0.203 | 0.864 | 0.851 | 0.683 | 0.0319 | 0.389 | 1.79 | 1.93 | 0.268 | -0.307 | 0.741 | -0.428 | 0.469 | -0.021 | 0.656 | 1.21 |
| TCTTGTAGTTCAGCAGGTTAAGAAAGCTGGCCAA | 0.786 | 1.15 | 0.28 | 0.805 | 0.146 | 1.5 | -0.802 | 1.61 | 2.42 | 1.86 | 1.37 | 0.541 | -0.927 | 0.25 | 0.434 | 0.887 | 0.352 | 1.18 | 0.277 | 1.76 |
| CCAACTAGGTCAAGAGGTCAAAGTCCGCTTCCCG | 6.96 | 6.55 | 6.26 | 5.47 | 1.76 | 6.42 | 9.41 | 7.99 | 6.27 | 8.1 | 8.09 | 8.02 | 4.07 | 5.47 | 8.09 | 6.37 | 2.79 | 8.12 | 3.13 | 5.34 |
